From PubChem BioAssay (NCI)
Several values for one entry are separate records, joined by “and”; a condition that tells them apart may be missing. Equal entries are not always repeated. Compounds without any hit were thinned out: in the full panel of roughly 83,000, 20% have a hit.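 96-well plates, one dose, 48 hours. Percent growth reported; active if below 10.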 A number with no mark means an inactive call. Activity calls are given as the source filed them.

Assays:
Experiment in all cases: NCI-60 one-dose screen, 48 h (100 = growth as untreated, 0 = no growth, -100 = all killed)
HCT-15 colon = settings: 10 µM unless noted
SNB-75 CNS = settings: 10 µM unless noted
SNB-19 CNS = settings: 10 µM unless noted
U251 CNS = settings: 10 µM unless noted
PC-3 prostate = settings: 10 µM unless noted
SK-MEL-5 melanoma = settings: 10 µM unless noted
UACC-62 melanoma = settings: 10 µM unless noted
LOX IMVI melanoma = settings: 10 µM
SK-MEL-2 melanoma = settings: 10 µM unless noted
EKVX NSCLC = settings: 10 µM unless noted
UO-31 renal = settings: 10 µM unless noted
TK-10 renal = settings: 10 µM unless noted
ACHN renal = settings: 10 µM unless noted
CAKI-1 renal = settings: 10 µM unless noted
A498 renal = settings: 10 µM unless noted
CCRF-CEM leukemia = settings: 10 µM unless noted
MOLT-4 leukemia = settings: 10 µM unless noted
HT29 colon = settings: 10 µM unless noted
SK-MEL-28 melanoma = settings: 10 µM unless noted
SN12C renal = settings: 10 µM unless noted

| Structure (SMILES) | growth (HCT-15 colon) [%] | growth (SNB-75 CNS) | growth (SNB-19 CNS) | growth (U251 CNS) | growth (PC-3 prostate) | growth (SK-MEL-5 melanoma) | growth (UACC-62 melanoma) | growth (LOX IMVI melanoma) | growth (SK-MEL-2 melanoma) | growth (EKVX NSCLC) | growth (UO-31 renal) | growth (TK-10 renal) | growth (ACHN renal) | growth (CAKI-1 renal) | growth (A498 renal) | growth (CCRF-CEM leukemia) | growth (MOLT-4 leukemia) | growth (HT29 colon) | growth (SK-MEL-28 melanoma) | growth (SN12C renal) |
| --- | --- | --- | --- | --- | --- | --- | --- | --- | --- | --- | --- | --- | --- | --- | --- | --- | --- | --- | --- | --- |
| O=C1C=CC(=O)c2c(O)c(CO)c(CO)c(O)c21 | 37.8 | 55.9% | 103% | 105% | 25.6% | 73.8% | 93.3% | 73.5% | 119% | 105% | 75.5% | 107% | 95.3% | 93.4% | 120% | 78.5% | 86.6% |  |  |  |
| O=C(Nc1cccc(C(F)(F)F)c1)Oc1ccc(Cl)c2cccnc12 |  | 65.9% | 46.1% | 9% (active) | -40.1% (active) | 34% | 32.4% | 2.8% (active) | 9.44% (active) | -2.85% (active) | -17.3% (active) | 72.2% | -2.14% (active) |  | 78.5% | -15.3% (active) | -1.74% (active) | 74.3% | 58.3% | 33.1% |
| CCC1C[N+]2=C(c3cc(OC)c(OC)cc3CC2)c2c1cc1n2CCc2cc(OC)c(OC)cc2-1 (centres undefined) |  | 24.5% | 33.8% | 22.7% | 17.4% | -46.8% (active) | 18.7% | 41.7% | -1.15% (active) | 57.9% | 90.3% | 82.9% | 96.9% | 87% | 75% | 52.1% | 41.5% | 41% | 32.8% | 32.7% |
| CC(C)(C)c1ccc(CCO)cc1 |  | 96.7% | 95.7% | 103% | 99.8% | 95.6% | 89.5% | 99.5% | 92.3% | 89.6% | 78.8% | 93.7% | 107% |  | 118% | 87.2% | 99.1% | 110% | 121% |  |
| N#Cc1c2ccccc2nc2ccccc12 |  | 97.8% | 92.1% | 94.9% | 91% | 94.8% |  | 101% | 125% |  | 77.5% |  |  |  | 67.1% | 98.2% | 97.1% | 110% | 132% | 93.5% |
| C[C@@]1(CO)[C@H](O)CC[C@@]2(C)[C@H]1CC[C@H]1C[C@@H]3C[C@@]12CC[C@@]3(O)COC(=O)CN |  | 57.3% | 59.6% | 44.3% | 45.4% | -43.8% (active) | 26.3% | 29% | 102% | 74.2% | 22.7% | 85.3% |  | 17% |  | 32.8% | 28.2% |  |  |  |
| CCC1CCCCN1C(=S)N/N=C(\C)c1ccccn1 (centres undefined) |  | 16.1% | 16.2% | 6.56% (active) |  | -61.5% (active) | -39.8% (active) | 6.45% (active) | -11.9% (active) | 10.9% | -17.6% (active) | 19.7% | 7% (active) | 10.4% | -21.9% (active) |  |  | -19.5% (active) | 28% | 7.07% (active) |
| N=C1C=C(N)C(=O)c2ccccc21 |  | -99.1% (active) | -98.7% (active) | -72.1% (active) | -7.01% (active) | -96% (active) | -95.8% (active) | -100% (active) | -53.6% (active) |  | -86.3% (active) | -67.5% (active) | -81.6% (active) | -47.7% (active) |  | 3.15% (active) | -25% (active) |  | -96.5% (active) | -66.9% (active) |
| Nc1cccc2cccc([N+](=O)[O-])c12 |  | 81.8% | 102% | 101% | 103% | 111% | 98.9% | 105% | 98.3% | 120% | 74.7% | 109% |  | 107% | 104% | 102% |  |  | 96.4% | 107% |
| COC(=O)Nc1nc2ccc(C3(c4ccc(F)cc4)OCCO3)cc2[nH]1 |  | 10.3% | 89.1% | 13.9% | 14.8% | 21.2% | 53.3% | 45.2% |  |  | 55.4% | 47.2% | 41.9% | 40.8% | 4.58% (active) | 5.57% (active) | 21.8% | 0.785% (active) | 48.1% | 41.4% |
| O=C(Nc1ccc(Cl)c(Cl)c1)OCc1ccco1 |  | 8.5% (active) | 63.3% | 43.1% | 54.1% | 30.6% | 25.5% |  | 28.9% | 56.9% | 36.1% | 58.2% | 32.5% | 25.4% | 71.5% | 39.3% | 34.1% | 34% | 74.1% | 48.8% |
| COc1ccc2nc3c4c(nccc4c2c1)-c1ncccc1C3=O |  |  |  |  |  |  | -95.8% [50 µM] (active) and -100% [50 µM] (active) |  |  |  |  | -90.7% [50 µM] (active) and -100% [50 µM] (active) |  |  |  |  |  |  |  |  |
| COc1cc(-c2ccc(-[n+]3nc(-c4ccc([N+](=O)[O-])cc4)nn3-c3ccc([N+](=O)[O-])cc3)c(OC)c2)ccc1-[n+]1nc(-c2ccc([N+](=O)[O-])cc2)nn1-c1ccc([N+](=O)[O-])cc1 |  | -35.8% (active) | 40.8% | 43.9% | 47.9% | 47.4% | 85.9% | -75.5% (active) |  |  | 6.95% (active) | -9.35% (active) | 9.61% (active) |  | -22.2% (active) | 12.7% | 17.9% | -6.65% (active) |  | 2.95% (active) |
| N=C(N)Sc1cccc[n+]1[O-] |  | 61.5% | 59% | 41.5% | 38.1% | 56.2% | 23.2% | -30.9% (active) | 59% | 47.7% | 36.1% | 86.2% |  |  | 81.7% | -8.85% (active) | 12.7% | 50.3% |  | 101% |
| O=C1C=CC(O)=CC1=P(c1ccccc1)(c1ccccc1)c1ccccc1 |  | 84.2% | 94.9% | 92.3% | 91.6% | 95.7% | 83.7% | 94.7% | 82.6% | 93.8% | 71.8% | 96.3% | 99.2% | 86.2% | 58.6% | 86.9% | 101% |  | 102% | 89.4% |
| CN1CCC(c2ccccc2)(c2ccccc2)C(=O)C1 |  | 58% | 90.7% | 91.3% |  | 97.7% | 93.6% |  | 122% | 47.3% | 68.9% | 76.4% | 102% |  | 106% | 29.1% | 92.7% | 81.7% | 119% |  |
| COC1CC(C)C(OC)c2cc(O)cc(c2O)NC(=O)/C(C)=C/C=C\C(C)C(OC(N)=O)/C(C)=C\C(C)C1OC (centres undefined) |  | 47.8% | 37.8% | 43.9% | 25.2% | -10.9% (active) | -27.6% (active) | 5.8% (active) | 39.4% | 41% | -70.9% (active) | 68% | 28.5% |  |  | -30.7% (active) | -23.4% (active) | 5.88% (active) |  | 30.3% |
| COc1cc(/C=C/C(=O)CC(=O)/C=C/c2ccc(O)c(OC)c2)ccc1O |  | 7.11% (active) | 48.2% | 18.5% | 36.8% | 71% | 53.5% | 8.79% (active) | 81.1% | 67.6% | 13% | 69.7% | 72.9% | 64.3% | 101% | 5.28% (active) | 31.4% | -20.3% (active) |  | 79% |
| CCN(CC)c1ccc(/C=C\C(=O)c2ccc(NC(C)=O)cc2)cc1 |  | -0.746% (active) | 61.5% | 41.9% | 71.9% | 97.4% | 78.5% | 74.1% | 76.8% | 79.1% |  | 92.4% | 61.4% |  | 71.6% | 82.9% |  |  | 82% | 48.9% |
| O=C(/C=C/C(Cl)(Cl)Cl)Nc1ccc(Cl)cc1 |  | 110% | 103% | 100% | 104% | 90.8% | 98.5% | -69.8% (active) |  | 94.2% | -78% (active) | 129% | 104% | 101% | 101% | 73.2% | 84.2% | 94.7% |  | 101% |
